Source: PubChem (National Center for Advancing Translational Sciences (NCATS))
Sampled rows, rich in hits. Any-hit rate of the full collection: about 5.5%.
MBNL1 CUG block = MBNL1-poly(CUG) RNA binding inhibition; Potency, µM (series often up to 57.5 µM), without a hit: at the highest dose activity change, negative = inhibition, usual class: inhibitors; 280,000 compounds, 0.036% hits; Q9NR56; TR-FRET MBNL1-His/biotin-(CUG)12 binding, 665/545 ratio; active means well fitted inhibition curve with a large enough effect in the signal ratio, with a control signal flat, not every such curve was filed as active; inconclusive means small, poorly fitted or top-dose-only effect, or effect the other way, or a change in a side signal; inactive means no such curve, though single readings can be large or run the other way; the % refers to the signal ratio; further: potency means the concentration at half of the fitted maximal effect; on the % scale 0 is the no-effect control and ±100 the full control effect
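TR-FRET between His-tagged MBNL1 and biotin-(CUG)12 RNA, detected with Tb anti-His antibody (0.055 ng/ul) and streptavidin-XL665 (5 nM), 60 min at room temperature. Compounds titrated 92 nM to 58 uM; 665/545 nm ratio normalized to buffer and complex controls.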
CtBP-E1A blk = blocks the CtBP interaction with E1A | AlphaScreen GST-E1A/His-CtBP binding, 1536-well; active compounds read low | activity change, % (no concentration beside the values) | 340,000 compounds, 0.49% hits | AID 651724; in the data active means activity change below about -65%; inconclusive means mostly about -30% to -63%; further: on the % scale 0 is the no-effect control and ±100 the full control effect
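Protein mix (5X: 125 nM each GST-E1A, His-CtBP) was incubated with pinned compound 2 h at 37 deg C in dark, in 50 mM Tris pH 8.0 buffer with 300 mM NaCl. Glutathione donor and nickel acceptor beads followed; AlphaScreen signal read after 1 h.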
CBFb RUNX1 block = inhibitors of human CBF-beta and RUNX1 interaction. Q01196+Q13951. AlphaScreen CBFb-His/RUNX1-biotin binding, biochemical. Potency, µM (top dose mostly 59.8 µM), inactives show at the highest dose activity, negative = inhibition, actives largely listed as inhibitors. 230,000 tested, under 10 active. AID 1477; further: % of control where 0% means no effect
Target sequence (Q01196 whole entry, looked up): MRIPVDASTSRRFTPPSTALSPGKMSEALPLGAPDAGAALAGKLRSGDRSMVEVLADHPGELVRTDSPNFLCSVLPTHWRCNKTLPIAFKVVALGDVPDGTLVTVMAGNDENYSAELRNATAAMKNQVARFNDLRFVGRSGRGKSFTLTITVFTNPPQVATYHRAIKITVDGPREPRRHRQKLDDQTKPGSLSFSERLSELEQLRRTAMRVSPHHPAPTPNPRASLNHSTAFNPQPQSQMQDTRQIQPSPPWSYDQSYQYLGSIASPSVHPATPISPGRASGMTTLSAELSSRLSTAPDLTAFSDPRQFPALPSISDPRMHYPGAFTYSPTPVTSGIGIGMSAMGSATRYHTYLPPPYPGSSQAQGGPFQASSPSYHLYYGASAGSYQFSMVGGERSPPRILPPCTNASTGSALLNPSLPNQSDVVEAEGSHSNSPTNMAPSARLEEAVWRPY
Target sequence (Q13951 whole entry, looked up): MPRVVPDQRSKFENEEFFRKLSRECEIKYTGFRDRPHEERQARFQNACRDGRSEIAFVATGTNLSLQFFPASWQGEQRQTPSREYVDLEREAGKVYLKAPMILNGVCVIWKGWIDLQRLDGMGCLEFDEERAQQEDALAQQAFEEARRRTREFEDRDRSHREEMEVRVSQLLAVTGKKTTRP
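His-tagged CBF-beta and biotinylated RUNX1 (30 nM each) were premixed 20 min at room temperature, exposed to compound for 15 min, then given nickel-chelate and streptavidin AlphaScreen beads (50 ng each). After 90 min, AlphaScreen signal was read.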
RORg inh = ROR gamma (mouse) transcription inhibition | Drosophila S2 Gal4-RORgamma UAS-luciferase reporter, 20 h | 310,000 compounds, 5.4% hits | Potency, µM (series often up to 53.6 µM), for inactives: at the highest dose activity change, negative = inhibition, usual class: inhibitors | P51450; further: potency means the concentration at half of the fitted maximal effect; on the % scale 0 is the no-effect control and ±100 the full control effect; nearly all actives have a fitted effect of over 60% in size
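ROR gamma transcriptional activity was tracked as Gal4-UAS luciferase output in stably transfected Drosophila Schneider cells, with compound added 1 hr before 700 uM copper sulfate induction and a 20 hr ambient-temperature incubation.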
Six1-Eya2 inh = inhibitors of human Six1/Eya2 interaction. 360,000 compounds, 0.56% hits. AID 651725. Q15475+O00167. AlphaScreen GST-Six1/His-Eya2 binding, biochemical; active compounds read low. activity change, % (test concentration not listed); in the data active means activity change below about -65%; inconclusive means mostly about -30% to -63%; further: on the % scale 0 is the no-effect control and ±100 the full control effect
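AlphaScreen luminescence read after one hour at 37 °C in darkness. Pin-transferred compounds met GST-Six1 and His-Eya2 protein (5X stock 250 nM/500 nM) plus glutathione donor and Ni-chelate acceptor beads (5X, 50 ug/mL).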
VP16 counter = counter-screen for ROR gamma inhibitors: Gal4-VP16 reporter; Potency, µM (top dose mostly 53.6 µM), for the others: at the top dose activity, negative = inhibition, hits mostly inhibitors; 310,000 compounds, 3.5% hits; AID 2546; Drosophila S2 Gal4-VP16 UAS-luciferase, luminescence, 20 h;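 further: Gal4-VP16 expression switched on by copper sulfate through the metallothionein promoter; potency means the concentration at half of the fitted maximal effect; on the % scale 0 is the no-effect control and ±100 the full control effect; nearly all actives have a fitted effect of over 50% in size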
* marks the source's active call; other numbers are inactive results; ? = inconclusive; nt = not tested or not shown; [ ] = another dose, or the depositor's remark. Unless noted, the call rests on the fitted dose curve; in most records, active means well fitted curve in the direction sought with a large enough effect; inconclusive means small, poorly fitted or top-dose-only effect, or another doubt; inactive means no such curve, though single readings can be large; an effect the other way counts as inactive or inconclusive.

SMILES	MBNL1 CUG block	CtBP-E1A blk	CBFb RUNX1 block	RORg inh	Six1-Eya2 inh	VP16 counter
O=C(NC(=S)NNC(=O)c1ccccc1O)c1ccc(F)cc1	-3%	-94*	nt	-44%[1.91 µM]	-91*	?
COCCCN(C(=S)Nc1cc(C)cc(C)c1)C(C)c1ccncc1 (centres undefined)	nt	1	6%	13µM*	4	?
Fc1cccc2sc(Nc3nnc(-c4ccco4)o3)nc12	40%	-15	-12%	0.13µM*	-22	-8%[0.365 µM]
Cc1ccccc1-n1nc2c(c1NC(=O)c1cc3ccccc3o1)CS(=O)(=O)C2	nt	0	nt	nt	-5	nt
O=C(/C=C/NNC(=O)c1ccc(Cl)cc1)c1ccccc1	4%	nt	0%	11µM*	-10	?
COc1ccc(/C=C/C(=O)Nc2ccccc2C(=O)O)cc1	?	5	-8%	7.9µM*	10	10µM*
Cc1ccc(OCc2ccc(C(=O)Nc3nc4ccccc4n3C)o2)c([N+](=O)[O-])c1	1%	-9	8%	5.6µM*	4	3.2µM*
Cc1ccc(-c2c3c(nc4sc(C(N)=O)c(N)c24)CCCC3)o1	-6%[11.5 µM]	?	22%	10%	-25	-5%
CCc1c(C)sc(NC(=S)NC(C)C2CCCO2)c1C(=O)OC (centres undefined)	69%	1	-10%	16µM*	-9	10µM*
Cc1ccc2c(c1)COc1c3ccc(C(=O)O)cc3nn1-2	?	-2	nt	2µM*	-5	5µM*
Clc1ccc(/C=C/c2nc3ccccc3[nH]2)cc1	9%	8	-1%	4.5µM*	3	7.1µM*
COc1ccc(OC)c(Nc2c3c(nc4ccccc24)CCC3)c1	-8%	-26	nt	3%	-22	-7%
O=C(NCCc1ccccc1)c1cc(=O)[nH]c2ccccc12	nt	-1	?	1%	3	-9%
COc1ccc2nc(SCC(=O)NC3CCCCC3C)[nH]c2c1 (centres undefined)	nt	6	nt	nt	-2	nt
CCc1ccc(-n2c(Cn3nc(C(F)(F)F)cc3C)n[nH]c2=S)cc1	-16%	13	-3%	4µM*	-2	?
CCOc1ncccc1C(=O)OCC(=O)Nc1ccc(-c2nc3ccc(C)cc3s2)cc1	4%	-14	17%	0.4µM*	-3	?
NC(=S)Cc1nc(-c2ccccc2)cs1	nt	7	-1%	11µM*	6	8.9µM*
CCCNC(=O)C1(C)CCCN(C(=O)c2cccc(Cl)c2)C1 (centres undefined)	nt	-3	nt	nt	4	nt
O=C(CSc1nncc(=O)[nH]1)Nc1cccc([N+](=O)[O-])c1	?	1	nt	-30%	0	1%
CN(C)c1ccc(-c2cncnc2NCc2cccnc2)cc1	nt	nt	nt	-1%	nt	-4%
O=C(NNc1ncnc2sccc12)c1ccc(Cl)cc1	-2%	3	5%	?	0	?
Cc1ccsc1C(=O)N/N=C/C=C/c1ccccc1[N+](=O)[O-]	?	-11	-5%	5.6µM*	-13	5.6µM*
Cc1cc(OCC(=O)N2CCOCC2)ccc1NC(=O)c1ccccc1C	-11%	2	nt	10µM*	-1	?
CCc1nnc(N/N=C/c2cc(C)c(C)cc2C)n1N	12%	-13	nt	16µM*	3	?
CC(/C=C/c1ccc2c(c1)OCO2)=N/NC(=O)c1ccncc1	?	nt	3%	5.6µM*	-3	18µM*
SMILES	MBNL1 CUG block	CtBP-E1A blk	CBFb RUNX1 block	RORg inh	Six1-Eya2 inh	VP16 counter
Cc1sc2ncnc(N3CCC(C(=O)Nc4nc(-c5cccs5)cs4)CC3)c2c1C	nt	8	nt	nt	-12	nt
Cc1nn2c(Nc3ccc(F)cc3)c3c(nc2c1-c1ccccc1)CCC3	-12%	-11	5%	2.8µM*	3	?
Cc1ccccc1OCC(=O)Nc1ccccc1NC(=O)c1ccco1	-2%	-2	nt	4%	4	14%
O=S(=O)(c1ccsc1)N1CC=C(c2ccccc2)CC1	3%	-1	nt	13%	2	10%
O=C(NC(=O)c1ccccc1)Nc1ccccn1	-11%	nt	nt	0.5µM*	nt	1.6µM*
C=C1CCN(C(Cc2ccccc2)C(=O)Nc2ccc(OC)cc2)S(=O)(=O)c2ccccc21 (centres undefined)	nt	nt	-6%	-30%	nt	-6%
CCc1nnc(NC(=O)CSc2nnc(-c3ccco3)o2)s1	-22%	-26	-20%	11µM*	-22	?
O=C(Nc1ccc(N2CCOCC2)c(Cl)c1)c1ccccc1F	-1%	0	3%	9%	5	?
COc1cc(OC)c2c(=O)c(-c3ccccc3)coc2c1	nt	nt	nt	18%	nt	-8%
CC1(C)C/C(=N\NC(=S)Nc2ccccc2F)c2cc(O)ccc2O1	-3%	-16	4%	3.2µM*	-14	?
COc1ccc(CNc2cc(-c3ccccc3C)ncn2)c(OC)c1	nt	nt	nt	68%	nt	-6%
COC(=O)Cn1ccnc1[N+](=O)[O-]	nt	-23	nt	nt	6	nt
CSc1n[nH]c2nc3c(c(=O)n12)C1(CCCC1)Cc1ccccc1-3	-8%	2	1%	-19%	3	2%
O=C(CN(c1ccc(F)cc1)S(=O)(=O)c1ccccc1)N1CCOCC1	nt	-3	nt	nt	10	nt
CCCCCCn1c(=O)c(Cc2ccccc2)c(O)c2ccccc21	2%	-2	5%	24%	5	-22%
CSc1ccccc1N=CC1=C(O)CC(C)(C)CC1=O	0%	6	-1%	0%	11	10%
Cc1ccc(C)c(NC(=S)NCCSc2ccc(Cl)cc2)c1	?	-2	0%	2.5µM*	-18	5µM*
O=C(NCCNC(=O)c1ccco1)c1ccco1	-3%	-1	nt	16µM*	6	7%
CCNC(=S)N(Cc1ccco1)Cc1cc2cc(OCC)ccc2[nH]c1=O	10%	-8	-2%	18µM*	-22	?
CCOc1ccc(NC(=S)N/N=C(\C)Cc2ccc(OC)cc2)cc1	nt	-23	-10%	12%[10 µM]	-8	?
CCN(CC(=O)NCc1cccs1)C(=O)c1ccc(-c2ccc(F)cc2)o1	nt	nt	nt	nt	-14	nt
FC(F)(F)c1ccc(CSc2nccn2-c2ccccc2)cc1	2%	-23	-26%	?	-24	-9%
